Growth data for 15 molecules are collected here from PubChem BioAssay (NCI).

Compounds without any hit were thinned out: in the full panel of roughly 83,000, 20% have a hit.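 Results are percent growth after 48 hours of single-concentration exposure. 100 means growth as in untreated cells, lower positive values show inhibition; negative values down to -100 show cell death.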 Activity calls are given as the source filed them. Rule for the calls: active = growth percent below 10; inactive = the rest.

For the assay, the system named is HCC-2998 colon. The assay is described as follows: NCI-60 one-dose screen, 48 h (100 = growth as untreated, 0 = no growth, -100 = all killed). As to conditions: 10 µM unless noted.
Take `Cc1ccc(C(SCC(N)C(=O)O)(c2ccccc2)c2ccc(C)cc2)cc1` (stereo not given): the growth was -20.5% (active). The result for `Cc1cc(Nc2ccc(C)c(Cl)c2)n2nc(C(F)(F)F)nc2n1` reads 74.5% (inactive); that for `COc1ccccc1NS(=O)(=O)c1ccc2oc(SC(C)C)nc2c1`, 26% (inactive). The result for `CCN1CCN(c2nc(NCCCNc3ccnc4cc(Cl)ccc34)c3ccccc3n2)CC1` reads 21.9% (inactive); that for `CCc1nnc(CNc2ccc(Cl)cc2)o1`, 97.6% (inactive); that for `CCOC(=O)c1c(C)oc2ncnc(N3CCN(C(=S)Nc4ccccc4)CC3)c12`, 99.3% (inactive). On to `C=C1c2nc3ccccc3n2C=C(c2cccc(Cl)c2)N1Cc1ccc(OC)cc1`, for which the growth was 25.7% (inactive). Take `COc1ccc(/C=C/C(=O)c2ccc(O)c(CN3CCN(c4cc5c(cc4F)c(=O)c(C(=O)O)cn5C4CC4)CC3)c2)cc1`: the growth is 43.5% (inactive). The same measure for `O=C1NC(=Nc2ccc(O)cc2)S/C1=C\c1cccc(Cl)c1`: 83.8% (inactive). As for `N#Cc1c(-c2ccc(Cl)cc2)nc(N/N=C/c2cccc(Br)c2)nc1N1CCOCC1`, the growth is 96.1% (inactive). With `COc1ccc(N=Nc2nccs2)c(O)c1`, the growth is 60.8% (inactive).

Turning to `O=C1/C(=C/C(Cl)=C/c2ccccc2)SC(=S)N1CCc1ccc(O)cc1`, the growth was -68.1% (active). In the case of `COc1cc(/C=C/C(=O)c2cccnc2Nc2ccc(F)cc2)cc(OC)c1OC`, the growth was 21.7% (inactive).

For the molecule `O=C1Nc2ccc(Br)cc2C12Oc1ccccc1C1CC(c3ccc(F)cc3)=NN12` (stereo not given), the growth is 97.8% (inactive). With `CSc1nc(Nc2cccc(NC(=O)CCl)c2)c(C#N)c(-c2cccc([N+](=O)[O-])c2)n1`, the growth is 105% (inactive).
